Data on 10 compounds can be found in PubChem BioAssay (Tox21).

SMILES strings stand for the structures. Unmarked numbers belong to inactive results. Records with an inconclusive call do not appear. Activity calls are given as the source filed them. Calls follow the shape of the dose curve; as a rule, active = well fitted curve in the direction sought with a large enough effect in the repeat runs; inconclusive = weak or mixed curves; inactive = no such curve, though single readings can be large; an effect the other way counts as inactive or inconclusive.

Experiment [1] can be described thus: Caspase-3/7 induction in HepG2 cells by small molecules, qHTS assay (AID 1346978). Also: nearly all actives have a fitted effect of over 15% in size. Also: potency is read from the fitted curve at half-maximal effect. Summed up: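 Wild-type HepG2 cells, 2,000/well, settled 5 hr at 37 C and 5% CO2, then compound-treated for 17 hr; caspase-3/7 activity read by luminescent Caspase-Glo 3/7 after 30 min at room temperature.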
Experiment [2] can be described thus: Caspase-3/7 induction in CHO-K1 cells by small molecules, qHTS cell viability counter screen (AID 1346979). Also: nearly all actives have a fitted effect of over 35% in size. Also: potency is read from the fitted curve at half-maximal effect. Summed up:
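Multiplexed with Caspase-Glo 3/7 in CHO-K1 cells, this counter screen added CellTiter-Fluor after 16hr of compound exposure and recorded fluorescence 1hr later.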

Experiment [3] is described as follows: Caspase-3/7 induction in CHO-K1 cells by small molecules, qHTS assay (AID 1346980). Also: nearly all actives have a fitted effect of over 15% in size. Also: potency is read from the fitted curve at half-maximal effect. Put shortly: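 Wild-type CHO-K1 cells exposed to compounds for 17hr at 37 C, 5% CO2. Caspase-3/7 activity then measured by Caspase-Glo 3/7 luminescence after 30min at room temperature.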
The nature of experiment [4]: Caspase-3/7 induction in HepG2 cells by small molecules, qHTS cell viability counter screen (AID 1346981). Also: nearly all actives have a fitted effect of over 30% in size. Also: potency is read from the fitted curve at half-maximal effect. Put shortly: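 CellTiter-Fluor fluorescence measured viability in the same wells used for Caspase-Glo 3/7. HepG2 (wild type) at 2,000 cells/well were pre-incubated 5 hr, dosed, and given reagent at 16 hr, with 1 hr further at 37C.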
For experiment [5], the target named is Nuclear receptor subfamily 1 group I member 2 (Homo sapiens) (UniProt O75469). As to the kind of experiment: Human pregnane X receptor (PXR) small molecule agonists, qHTS assay (AID 1346982). Also: nearly all actives have a fitted effect of over 35% in size. Also: potency is read from the fitted curve at half-maximal effect. Summed up:
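Agonist mode: luminescence from ONE-Glo after 24 h compound exposure at 37C in HepG2 cells carrying hPXR-responsive CYP3A4 luciferase, plated in charcoal-stripped serum medium 5 h beforehand.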

The target of experiment [6] is Cytochrome P450 2C19 (Homo sapiens) (UniProt P33261). Kind of experiment: Cytochrome P450 Family 2 Subfamily C Member 19 (CYP2C19) small molecule antagonists: luciferase reporter qHTS assay (AID 1671197). Also: nearly all actives have a fitted effect of over 65% in size. Also: potency is read from the fitted curve at half-maximal effect. Summed up:
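Quantitative high-throughput screen of the Tox21 library using CYP2C19 with proluciferin substrate. Reaction: NADPH regeneration, 37C, 1 h, after 10 min compound preincubation at room temperature. Readout: luminescence.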

For experiment [7], the target named is Cytochrome P450 2C9 (Homo sapiens) (UniProt P11712). Kind of experiment: Cytochrome P450 Family 2 Subfamily C Member 9 (CYP2C9) small molecule antagonists: luciferase reporter qHTS assay (AID 1671198). Also: nearly all actives have a fitted effect of over 50% in size. Also: potency is read from the fitted curve at half-maximal effect. Put shortly: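 P450-Glo proluciferin substrate with CYP2C9 enzyme; 10 min RT preincubation, then NADPH regeneration 1 h at 37C; luciferin detection reagent 20 min RT, luminescence in relative luminescence units.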
Chain of Cytochrome P450 2C9 (Homo sapiens) (P11712 whole entry, looked up): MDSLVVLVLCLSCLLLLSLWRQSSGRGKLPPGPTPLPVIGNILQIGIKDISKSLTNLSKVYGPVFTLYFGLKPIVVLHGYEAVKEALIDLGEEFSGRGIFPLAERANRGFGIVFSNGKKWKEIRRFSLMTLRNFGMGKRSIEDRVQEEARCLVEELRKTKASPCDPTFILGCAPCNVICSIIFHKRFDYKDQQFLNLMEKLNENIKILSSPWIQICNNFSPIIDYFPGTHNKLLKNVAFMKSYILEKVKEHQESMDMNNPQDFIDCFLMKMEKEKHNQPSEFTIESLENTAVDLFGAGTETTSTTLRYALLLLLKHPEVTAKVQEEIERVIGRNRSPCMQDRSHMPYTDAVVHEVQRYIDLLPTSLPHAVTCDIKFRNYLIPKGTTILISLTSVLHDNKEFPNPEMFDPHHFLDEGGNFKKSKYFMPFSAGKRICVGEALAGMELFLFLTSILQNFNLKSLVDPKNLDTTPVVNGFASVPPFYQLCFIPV

In experiment [8] the target is Cytochrome P450 1A2 (Homo sapiens) (UniProt P05177). Kind of experiment: Cytochrome P450 Family 1 Subfamily A Member 2 (CYP1A2) small molecule antagonists: luciferase reporter qHTS assay (AID 1671199). Also: nearly all actives have a fitted effect of over 50% in size. Also: potency is read from the fitted curve at half-maximal effect. Put shortly:
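Luminescence from luciferin formed by CYP1A2 from a proluciferin substrate, read 20 min after detection reagent. Compound was pre-incubated 10 min with enzyme-substrate, and reaction started with NADPH regeneration solution for 1 h at room temperature; furafylline control.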

Experiment [9] has as its target Voltage-gated inwardly rectifying potassium channel KCNH2 (Homo sapiens) (UniProt Q12809). Kind of experiment: Human Ether-a-go-go-Related Gene (hERG) channel small molecule antagonists: fluorescence cell-based qHTS assay (AID 1671200). Also: nearly all actives have a fitted effect of over 50% in size. Also: potency is read from the fitted curve at half-maximal effect. Put shortly: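 Cell line hERG-U2OS; dye FluxOR II, 1 h RT dark; Tl+ stimulus; ex 480/em 540 nm, read each second for 2 min.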
Experiment [10] concerns the target Cytochrome P450 3A4 (Homo sapiens) (UniProt P08684). Kind of experiment: Cytochrome P450 Family 3 Subfamily A Member 4 (CYP3A4) small molecule antagonists: luciferase reporter qHTS assay (AID 1671201). Also: nearly all actives have a fitted effect of over 50% in size. Also: potency is read from the fitted curve at half-maximal effect. Put shortly: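 Room-temperature assay throughout: 10 min compound–enzyme/substrate preincubation, 1 h reaction after NADPH regeneration solution, 20 min detection. Luciferin formed from proluciferin substrate is quantified by luminescence.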

Experiment [11] deals with Cytochrome P450 2D6 (Homo sapiens) (UniProt P10635). Kind of experiment: Cytochrome P450 Family 2 Subfamily D Member 6 (CYP2D6) small molecule antagonists: luciferase reporter qHTS assay (AID 1671196). Also: nearly all actives have a fitted effect of over 50% in size. Also: potency is read from the fitted curve at half-maximal effect. Put shortly: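 CYP2D6 activity was followed as luminescence from its luciferin product after a 1 h NADPH-driven reaction at room temperature. Enzyme-substrate mix and compound were pre-incubated for 10 min, and the signal was read 20 min after adding detection reagent.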
Chain of Cytochrome P450 2D6 (Homo sapiens) (P10635 whole entry, looked up): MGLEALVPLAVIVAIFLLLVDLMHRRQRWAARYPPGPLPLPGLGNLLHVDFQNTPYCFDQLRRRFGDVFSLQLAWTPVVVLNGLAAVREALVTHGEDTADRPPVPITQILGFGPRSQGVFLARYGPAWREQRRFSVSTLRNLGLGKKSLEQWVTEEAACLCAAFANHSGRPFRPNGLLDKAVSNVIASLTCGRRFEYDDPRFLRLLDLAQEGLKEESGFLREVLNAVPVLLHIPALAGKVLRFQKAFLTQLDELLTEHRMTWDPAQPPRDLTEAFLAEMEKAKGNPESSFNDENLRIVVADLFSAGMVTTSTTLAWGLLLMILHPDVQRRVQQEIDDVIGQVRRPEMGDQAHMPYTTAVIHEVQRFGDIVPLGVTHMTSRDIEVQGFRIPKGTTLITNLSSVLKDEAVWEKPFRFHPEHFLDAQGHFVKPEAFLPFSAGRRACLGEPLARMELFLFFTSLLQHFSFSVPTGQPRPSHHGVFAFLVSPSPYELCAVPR

Experiment [12] addresses Nuclear receptor subfamily 1 group I member 2 (Homo sapiens) (UniProt O75469). Kind of experiment: Human pregnane X receptor (PXR) activation by small molecules, qHTS assay (AID 1346985). Also: nearly all actives have a fitted effect of over 40% in size. Also: potency is read from the fitted curve at half-maximal effect. Summed up:
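DPX-2 cells (HepG2 co-transfected with a PXR response element and a CYP3A4-promoter luciferase construct) were seeded at 2,000 per well, rested 5 hr at 37C, then exposed to DMSO-dissolved compounds for 24 hr. Activation was read as luciferase luminescence.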

Experiment [13] has the same target. As to the kind of experiment: CYP3A4 induction through human pregnane X receptor (PXR) by small molecules, qHTS assay (AID 1346984). Also: nearly all actives have a fitted effect of over 40% in size. Summed up:
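Read-out is luminescence after One-Glo addition, following a 3 hr, 37C incubation with Luciferin-IPA CYP3A4 substrate (3uM final). Before that, compounds were on DPX-2 cells (HepG2 co-transfected with PXR element plus CYP3A4-promoter luciferase) for 24 hr at 37C.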

Chain of Cytochrome P450 3A4 (Homo sapiens) (P08684 whole entry, looked up): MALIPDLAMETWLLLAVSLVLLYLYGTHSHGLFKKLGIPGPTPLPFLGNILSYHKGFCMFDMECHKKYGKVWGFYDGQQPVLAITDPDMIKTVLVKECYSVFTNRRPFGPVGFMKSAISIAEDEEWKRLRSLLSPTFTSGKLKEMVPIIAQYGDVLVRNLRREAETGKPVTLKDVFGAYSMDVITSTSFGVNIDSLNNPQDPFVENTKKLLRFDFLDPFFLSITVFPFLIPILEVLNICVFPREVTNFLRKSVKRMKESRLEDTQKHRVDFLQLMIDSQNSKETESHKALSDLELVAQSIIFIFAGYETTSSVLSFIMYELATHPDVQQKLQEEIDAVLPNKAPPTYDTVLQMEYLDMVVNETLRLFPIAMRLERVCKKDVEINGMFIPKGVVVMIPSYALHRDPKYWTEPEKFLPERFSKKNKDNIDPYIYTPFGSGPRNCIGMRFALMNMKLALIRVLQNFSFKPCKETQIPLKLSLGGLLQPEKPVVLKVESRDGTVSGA
Chain of Cytochrome P450 2C19 (Homo sapiens) (P33261 whole entry, looked up): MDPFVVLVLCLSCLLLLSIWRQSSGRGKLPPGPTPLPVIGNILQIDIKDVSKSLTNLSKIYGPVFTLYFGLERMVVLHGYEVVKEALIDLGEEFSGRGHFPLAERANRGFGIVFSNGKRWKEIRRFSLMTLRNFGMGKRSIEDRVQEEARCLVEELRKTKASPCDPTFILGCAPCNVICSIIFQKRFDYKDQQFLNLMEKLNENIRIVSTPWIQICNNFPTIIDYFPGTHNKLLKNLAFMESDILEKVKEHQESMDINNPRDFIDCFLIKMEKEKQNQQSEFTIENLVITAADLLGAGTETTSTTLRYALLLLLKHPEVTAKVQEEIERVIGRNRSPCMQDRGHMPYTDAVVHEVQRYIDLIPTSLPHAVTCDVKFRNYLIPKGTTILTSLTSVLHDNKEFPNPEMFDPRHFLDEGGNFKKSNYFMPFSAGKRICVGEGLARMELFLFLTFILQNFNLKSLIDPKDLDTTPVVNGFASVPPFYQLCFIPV
Chain of Cytochrome P450 1A2 (Homo sapiens) (P05177 whole entry, looked up): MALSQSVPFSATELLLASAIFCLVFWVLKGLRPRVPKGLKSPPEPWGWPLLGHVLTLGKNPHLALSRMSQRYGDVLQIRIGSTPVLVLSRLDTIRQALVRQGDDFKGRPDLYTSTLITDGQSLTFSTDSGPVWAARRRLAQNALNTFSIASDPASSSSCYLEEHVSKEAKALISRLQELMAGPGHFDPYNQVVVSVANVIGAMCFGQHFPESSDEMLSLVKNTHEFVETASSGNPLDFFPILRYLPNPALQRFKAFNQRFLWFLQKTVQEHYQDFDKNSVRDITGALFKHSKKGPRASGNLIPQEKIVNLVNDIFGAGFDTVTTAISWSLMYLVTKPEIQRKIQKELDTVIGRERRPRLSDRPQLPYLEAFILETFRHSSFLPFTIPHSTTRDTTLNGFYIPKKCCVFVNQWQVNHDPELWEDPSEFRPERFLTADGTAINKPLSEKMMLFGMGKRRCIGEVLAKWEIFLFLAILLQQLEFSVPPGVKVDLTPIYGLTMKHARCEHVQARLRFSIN
Chain of Nuclear receptor subfamily 1 group I member 2 (Homo sapiens) (O75469 whole entry, looked up): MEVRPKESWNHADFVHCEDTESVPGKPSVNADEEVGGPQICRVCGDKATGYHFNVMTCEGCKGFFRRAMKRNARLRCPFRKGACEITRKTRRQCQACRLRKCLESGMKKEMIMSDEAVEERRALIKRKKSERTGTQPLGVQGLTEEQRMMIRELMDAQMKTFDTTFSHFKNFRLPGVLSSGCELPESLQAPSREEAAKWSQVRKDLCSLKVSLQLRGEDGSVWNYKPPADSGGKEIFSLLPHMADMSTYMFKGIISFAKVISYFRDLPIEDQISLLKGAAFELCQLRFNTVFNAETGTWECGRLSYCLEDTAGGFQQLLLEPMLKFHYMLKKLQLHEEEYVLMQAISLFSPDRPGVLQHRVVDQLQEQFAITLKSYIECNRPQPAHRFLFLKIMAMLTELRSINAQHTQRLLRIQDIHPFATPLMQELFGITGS
Chain of Voltage-gated inwardly rectifying potassium channel KCNH2 (Homo sapiens) (Q12809 whole entry, looked up): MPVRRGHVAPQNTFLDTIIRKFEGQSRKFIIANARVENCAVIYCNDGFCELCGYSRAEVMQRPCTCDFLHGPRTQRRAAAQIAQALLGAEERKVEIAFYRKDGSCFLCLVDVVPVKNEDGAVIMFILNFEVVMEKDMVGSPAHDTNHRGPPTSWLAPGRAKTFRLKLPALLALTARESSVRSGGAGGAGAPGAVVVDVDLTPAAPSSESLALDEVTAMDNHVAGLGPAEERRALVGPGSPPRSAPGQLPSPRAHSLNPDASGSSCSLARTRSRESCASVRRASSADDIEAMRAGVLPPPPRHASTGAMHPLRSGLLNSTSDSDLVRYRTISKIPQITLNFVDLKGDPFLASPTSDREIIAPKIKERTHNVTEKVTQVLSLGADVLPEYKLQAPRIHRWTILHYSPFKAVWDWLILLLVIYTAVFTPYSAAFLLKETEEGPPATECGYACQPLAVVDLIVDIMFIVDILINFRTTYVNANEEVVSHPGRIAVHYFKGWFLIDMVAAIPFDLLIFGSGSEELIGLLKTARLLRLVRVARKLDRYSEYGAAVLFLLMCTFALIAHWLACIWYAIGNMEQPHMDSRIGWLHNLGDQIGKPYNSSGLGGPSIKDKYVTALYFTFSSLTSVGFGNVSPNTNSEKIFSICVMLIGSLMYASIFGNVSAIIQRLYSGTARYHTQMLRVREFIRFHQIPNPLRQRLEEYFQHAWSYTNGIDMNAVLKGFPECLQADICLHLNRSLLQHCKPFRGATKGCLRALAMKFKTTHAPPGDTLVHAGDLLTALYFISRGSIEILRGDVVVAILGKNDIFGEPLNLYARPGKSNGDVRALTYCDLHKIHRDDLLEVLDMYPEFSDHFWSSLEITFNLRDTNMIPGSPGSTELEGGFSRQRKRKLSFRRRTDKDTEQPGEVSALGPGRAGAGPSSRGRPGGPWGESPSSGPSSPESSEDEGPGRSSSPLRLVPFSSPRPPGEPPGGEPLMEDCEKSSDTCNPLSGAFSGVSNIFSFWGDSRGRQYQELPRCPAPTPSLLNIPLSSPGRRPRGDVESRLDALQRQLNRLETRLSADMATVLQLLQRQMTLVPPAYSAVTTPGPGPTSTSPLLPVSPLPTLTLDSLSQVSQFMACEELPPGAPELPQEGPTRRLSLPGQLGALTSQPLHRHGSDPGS

Consider `Cc1[nH]nc2c1N=C(c1ccccc1Cl)c1cc([N+](=O)[O-])ccc1N2`, for which the Potency was 17.2 µM (active) in [1]; 21.7 µM (active) in experiment [2]; 19.3 µM (active) in experiment [3]; 19.3 µM (active) in experiment [4]; 6.11 µM (active) in experiment [5]; 17.8 µM (active) in experiment [6]. In addition, the Potency in [7] was 15.9 µM (active); in [8], 63.3 µM (active); in experiment [9] it was 8.71 µM (active); in experiment [10], 3.99 µM (active).

Take `Cc1onc(-c2c(Cl)cccc2Cl)c1C(=O)N[C@@H]1C(=O)N2[C@@H]1SC(C)(C)[C@@H]2C(=O)O`: the Potency result in [1], in [2], in [3], in experiment [4], in [5] and in experiment [8] was “inactive” throughout.

With `O=C1c2c(O)ccc(Nc3ccc(CCO)cc3)c2C(=O)c2c([N+](=O)[O-])ccc(O)c21`, the Potency entry in [1] and in experiment [3] was “inactive” throughout. Besides, the Potency in experiment [2] is 54.5 µM (active); in experiment [4], 54.5 µM (active); in [6] it was 39.9 µM (active); in experiment [7], 10 µM (active); in experiment [8] it was 31.7 µM (active); in experiment [10], 31.7 µM (active).

As to `CSc1ccc(C(=O)c2[nH]c(=O)[nH]c2C)cc1`, the Potency entry in experiment [1], in experiment [2], in experiment [3], in [4], in [5] and in experiment [11] was “inactive” each time. For the same compound, the Potency result in experiment [9] and in experiment [10] was “inactive” in each case.

For the compound `CNc1ccc(O)cc1`, the Potency entry in [1], in experiment [3] and in experiment [9] was “inactive” each time. The Potency in experiment [2] was 13.7 µM (active); in [4], 54.4 µM (active); in experiment [11], 12.6 µM (active); in experiment [6] it was 15.9 µM (active); in experiment [7], 22.4 µM (active); in experiment [8] it was 63.2 µM (active). Further, the Potency in [10] was 25.1 µM (active).

In the case of `CO[Si](CCCNc1ccccc1)(OC)OC`, the Potency result in [1], in [2], in experiment [3], in experiment [4], in experiment [5] and in experiment [11] was “inactive” throughout. The Potency result in experiment [8] and in experiment [9] was “inactive” throughout. Moreover, the Potency in [10] was 25.2 µM (active).

For `CCC1=C[C@@H]2CN(C1)Cc1c([nH]c3ccccc13)[C@@](C(=O)OC)(c1cc3c(cc1OC)N(C)[C@H]1[C@@](O)(C(=O)OC)[C@H](OC(C)=O)[C@]4(CC)C=CCN5CC[C@]31[C@@H]54)C2`, the Potency result in experiment [1], in experiment [3], in experiment [11], in experiment [6] and in [8] was “inactive” in each case. In addition, the Potency in experiment [2] is 0.668 µM (active); in experiment [4], 13.3 µM (active); in experiment [12] it was 8.91 µM (active); in experiment [9] it was 6.74 µM (active).

`Oc1cc2ccccc2c2ccccc12`: the Potency result in [1], in [3], in [5] and in experiment [9] was “inactive” each time. Further, the Potency was 15.4 µM (active) in [2]; 2.24 µM (active) in [11]; 1.12 µM (active) in experiment [6]; 5.03 µM (active) in experiment [7]; 0.0502 µM (active) in experiment [8]; 6.33 µM (active) in [10].

With `COc1cc(/C=C/C(=O)O[C@H]2CC[C@]34C[C@]35CC[C@]3(C)[C@@H]([C@H](C)CCC=C(C)C)CC[C@@]3(C)[C@@H]5CC[C@H]4C2(C)C)ccc1O`, the Potency in experiment [1] is 15 µM (active). Also, the Potency result in experiment [2], in [3], in experiment [5], in experiment [13], in [12] and in experiment [11] was “inactive” each time. For the same compound, the Potency result in experiment [6], in experiment [7], in experiment [9] and in experiment [10] was “inactive” in each case.

`S=c1[nH]c2ccccc2s1`: the Potency result in [1] was “inactive”. Also, the Potency is 64.8 µM (active) in [2], 30.6 µM (active) in [5], 39.9 µM (active) in experiment [11] and 11.2 µM (active) in [6].
